Data on 36 compounds can be found in the supplement of paper PMC10933113.

Values without a mark were called inactive.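 The calls were made as follows: active = curve rank above 3; inactive = curve rank 0.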

The subject of the assay is KeratinoSens (HaCaT ARE-luciferase) cells. As to the kind of experiment: Nrf2/ARE luciferase activation call in qHTS KeratinoSens assay (1 = active, 0 = inactive). Background: In qHTS, concentration-response curves come from the screen itself.

On to `CCn1cc[n+](C)c1.O=S(=O)([N-]S(=O)(=O)C(F)(F)F)C(F)(F)F`, for which the “Nrf2/ARE luciferase activation call” value is “not active ARE inducer (skin sensitizer alert)”.

Take `CCC[N+]1(C)CCCC1.O=S(=O)([N-]S(=O)(=O)C(F)(F)F)C(F)(F)F`: the “Nrf2/ARE luciferase activation call” value is “not active ARE inducer (skin sensitizer alert)”.

On to `CCCCCCCCCCCCCCCCCC(=O)[O-].OCC[NH+](CCO)CCO`, for which the “Nrf2/ARE luciferase activation call” value was “active ARE inducer (skin sensitizer alert)”.

`CCn1cc[n+](C)c1C.O=S(=O)([N-]S(=O)(=O)C(F)(F)F)C(F)(F)F`: the “Nrf2/ARE luciferase activation call” value was “not active ARE inducer (skin sensitizer alert)”.

Take `CCCCn1cc[n+](C)c1C.O=S(=O)([N-]S(=O)(=O)C(F)(F)F)C(F)(F)F`: the “Nrf2/ARE luciferase activation call” value was “not active ARE inducer (skin sensitizer alert)”.

`CCCC[N+](C)(CCCC)CCCC.O=S(=O)([N-]S(=O)(=O)C(F)(F)F)C(F)(F)F`: the “Nrf2/ARE luciferase activation call” value is “not active ARE inducer (skin sensitizer alert)”.

`CCC[n+]1ccn(C)c1C.O=S(=O)([N-]S(=O)(=O)C(F)(F)F)C(F)(F)F`: the “Nrf2/ARE luciferase activation call” value is “not active ARE inducer (skin sensitizer alert)”.

Take `CCC(COC(=O)c1cc(OC)c(OC)c(OC)c1)(c1ccccc1)N(C)C.O=C(O)/C=C\C(=O)O` (stereo unspecified): the “Nrf2/ARE luciferase activation call” value was “not active ARE inducer (skin sensitizer alert)”.

As for `CCCCCCn1cc[n+](C)c1.O=S(=O)([N-]S(=O)(=O)C(F)(F)F)C(F)(F)F`, the “Nrf2/ARE luciferase activation call” value was “not active ARE inducer (skin sensitizer alert)”.

Turning to `CCCC[P+](CC)(CCCC)CCCC.CCOP(=O)([O-])OCC`, the “Nrf2/ARE luciferase activation call” value was “not active ARE inducer (skin sensitizer alert)”.

On to `CCCCCCCCCCCCCC[P+](CCCCCC)(CCCCCC)CCCCCC.O=S(=O)([N-]S(=O)(=O)C(F)(F)F)C(F)(F)F`, for which the “Nrf2/ARE luciferase activation call” value is “not active ARE inducer (skin sensitizer alert)”.

As for `C[C@H]1[C@@H]2Cc3ccc(O)cc3[C@@]1(C)CCN2C.C[C@H]1[C@@H]2Cc3ccc(O)cc3[C@@]1(C)CCN2C.O=C(O)/C=C/C(=O)O`, the “Nrf2/ARE luciferase activation call” value was “not active ARE inducer (skin sensitizer alert)”.

`O=C(O)c1ccccc1O.Oc1cccc2cccnc12`: the “Nrf2/ARE luciferase activation call” value is “not active ARE inducer (skin sensitizer alert)”.

Regarding `CCCC[N+](C)(C)C.O=S(=O)([N-]S(=O)(=O)C(F)(F)F)C(F)(F)F`, the “Nrf2/ARE luciferase activation call” value is “not active ARE inducer (skin sensitizer alert)”.

For the compound `O=C(O)c1ccccc1O.OCCN(CCO)CCO`, the “Nrf2/ARE luciferase activation call” value is “not active ARE inducer (skin sensitizer alert)”.

As for `C[C@H](CN1CCOCC1)C(C(=O)N1CCCC1)(c1ccccc1)c1ccccc1.O=C(O)[C@H](O)[C@@H](O)C(=O)O`, the “Nrf2/ARE luciferase activation call” value was “not active ARE inducer (skin sensitizer alert)”.

For the compound `CC[N+]1(C)CCCC1.O=S(=O)([N-]S(=O)(=O)C(F)(F)F)C(F)(F)F`, the “Nrf2/ARE luciferase activation call” value was “not active ARE inducer (skin sensitizer alert)”.

With `CCCCCCCCCCCCOS(=O)(=O)O.OCCN(CCO)CCO`, the “Nrf2/ARE luciferase activation call” value is “not active ARE inducer (skin sensitizer alert)”.

Consider `CCN(C)C(=O)Oc1cccc([C@H](C)N(C)C)c1.O=C(O)[C@@H](O)[C@H](O)C(=O)O`, for which the “Nrf2/ARE luciferase activation call” value is “not active ARE inducer (skin sensitizer alert)”.

With `CCN(CC)CCc1c[nH]c2ccccc12.CCN(CC)CCc1c[nH]c2ccccc12.O=C(O)/C=C/C(=O)O`, the “Nrf2/ARE luciferase activation call” value is “not active ARE inducer (skin sensitizer alert)”.

For `CCCCn1cc[n+](C)c1.O=S(=O)([N-]S(=O)(=O)C(F)(F)F)C(F)(F)F`, the “Nrf2/ARE luciferase activation call” value is “not active ARE inducer (skin sensitizer alert)”.

In the case of `CCCCCCn1cc[n+](C)c1.O=S(=O)([O-])C(F)(F)F`, the “Nrf2/ARE luciferase activation call” value is “not active ARE inducer (skin sensitizer alert)”.

Regarding `O=C(O)/C=C\C(=O)O.c1ccc2nc(N3CCNCC3)ccc2c1`, the “Nrf2/ARE luciferase activation call” value is “not active ARE inducer (skin sensitizer alert)”.

In the case of `CCCC[N+]1(C)CCCC1.O=S(=O)([N-]S(=O)(=O)C(F)(F)F)C(F)(F)F`, the “Nrf2/ARE luciferase activation call” value was “not active ARE inducer (skin sensitizer alert)”.

Take `CCCC[N+]1(C)CCCCC1.O=S(=O)([N-]S(=O)(=O)C(F)(F)F)C(F)(F)F`: the “Nrf2/ARE luciferase activation call” value is “not active ARE inducer (skin sensitizer alert)”.

As for `CCC[N+]1(C)CCCCC1.O=S(=O)([N-]S(=O)(=O)C(F)(F)F)C(F)(F)F`, the “Nrf2/ARE luciferase activation call” value is “not active ARE inducer (skin sensitizer alert)”.

For the compound `O=C(O)/C=C/C(=O)O.O=C(O)/C=C/C(=O)O.c1ccc(CN2CCNCC2)cc1`, the “Nrf2/ARE luciferase activation call” value was “not active ARE inducer (skin sensitizer alert)”.

Consider `CCCCCCCCCCCC(=O)O.OCCN(CCO)CCO`, for which the “Nrf2/ARE luciferase activation call” value is “not active ARE inducer (skin sensitizer alert)”.

For `CC[S+](CC)CC.O=S(=O)([N-]S(=O)(=O)C(F)(F)F)C(F)(F)F`, the “Nrf2/ARE luciferase activation call” value was “not active ARE inducer (skin sensitizer alert)”.

Regarding `CCCn1cc[n+](C)c1.O=S(=O)([N-]S(=O)(=O)C(F)(F)F)C(F)(F)F`, the “Nrf2/ARE luciferase activation call” value is “not active ARE inducer (skin sensitizer alert)”.

In the case of `O=C(O)CC(O)(CC(=O)O)C(=O)O.Oc1cccc2cccnc12`, the “Nrf2/ARE luciferase activation call” value is “active ARE inducer (skin sensitizer alert)”.

As to `CCCCCCCCn1cc[n+](C)c1.O=S(=O)([N-]S(=O)(=O)C(F)(F)F)C(F)(F)F`, the “Nrf2/ARE luciferase activation call” value is “not active ARE inducer (skin sensitizer alert)”.

For the compound `CC[S+](C)CC.O=S(=O)([N-]S(=O)(=O)C(F)(F)F)C(F)(F)F`, the “Nrf2/ARE luciferase activation call” value is “not active ARE inducer (skin sensitizer alert)”.

As for `CC(C)=CCN1CC[C@@]2(C)c3cc(O)ccc3C[C@@H]1[C@@H]2C.O=C(O)CCC(=O)O`, the “Nrf2/ARE luciferase activation call” value was “not active ARE inducer (skin sensitizer alert)”.

For `C[N+](C)(C)CCO.O=S(=O)([N-]S(=O)(=O)C(F)(F)F)C(F)(F)F`, the “Nrf2/ARE luciferase activation call” value was “not active ARE inducer (skin sensitizer alert)”.

Consider `CC(=O)[O][Cr]([OH])[O]C(C)=O.CC(=O)[O][Cr]([OH])[O]C(C)=O.CC(=O)[O][Cr]([O]C(C)=O)[O]C(C)=O`, for which the “Nrf2/ARE luciferase activation call” value is “not active ARE inducer (skin sensitizer alert)”.
